Each structure is given as a SMILES string. “And” between values parts separate entries of the source, which are not always exact repeats. Identical values can stand only once. Records with an inconclusive call do not appear. Entries that show only a call come without a potency. A structure can be active in one record and inactive in another. The source made the active and inactive calls. Calls follow the shape of the dose curve; as a rule, active = well fitted cell-killing curve with a large enough effect in the repeat runs; inconclusive = weak or mixed curves, or effect the other way; inactive = no such curve, though single readings can be large or run the other way.
Potency is read from the fitted curve at half-maximal effect.

The assay is described as follows: qHTS assay for small molecule activators of the heat shock response signaling pathway - cell viability counter screen (AID 743209). Also: nearly all actives have a fitted effect of over 50% in size. Particulars: HSE-bla HeLa viability, CellTiter-Glo luminescence, 5 h; series mostly up to 62.6 µM. The source says:
U.S. Tox21 Program National Center for Advancing Translational Sciences [NCATS] NIH Chemical Genomics Center [NCGC] U.S. Environmental Protection Agency [EPA] National Institutes of Environmental Health Sciences [NIEHS] National Toxicology Program [NTP] U.S. Food and Drug Administration [FDA] Tox21 Assay Overview: Various chemicals, environmental and physiological stress conditions may lead to the activation of heat shock response/ unfolded protein response (HSR/UPR). There are three heat shock transcription factors (HSFs) (HSF-1, -2, and -4) mediating transcriptional regulation of the human HSR. To identify the compounds that activate HSR signaling, HSE-bla HeLa cell line (Invitrogen, Carlsbad, CA, USA) containing a beta-lactamase reporter gene under the control of the heat shock response elements was used to screen Tox21 10K compound library. The cytotoxicity of the Tox21 compound library against the HSE-bla HeLa cell line was tested in parallel by measuring the cell viability using CellTiter-Glo assay (Promega, Madison, WI) in the same wells.
Tox21 Assay Protocol Summary: The CellSensor HSE-bla HeLa cells (Invitrogen, Carlsbad, CA, USA) were dispensed at 1500 cells/6uL/well into 1536-well black wall/clear bottom plates using a Multidrop combi (Thermo Fisher Scientific, Waltham, MA) dispenser. After the assay plates were incubated at 37 C and 5% CO2 overnight, 23 nL of compounds dissolved in DMSO, positive controls or DMSO only was transferred to the assay plate by a Pintool station (Kalypsys, San Diego, CA). The plates were incubated at 37 C for 5 h. After 1 uL of LiveBLAzerTM B/G FRET substrate was added using a Flying Reagent Dispenser (FRD, Beckman Coulter, Indianapolis, IN, USA), the plates were incubated at room temperature for 2.5 h, and fluorescence intensity was measured by an Envision plate reader (PerkinElmer, Shelton, CT). For cell viability readout that measures cytotoxicity, 3 ul/well of CellTiter-Glo reagent was added into the assay plates using a FRD. After 30 min incubation at room temperature, the luminescence intensity in the plates was measured using a ViewLux (PerkinElmer) plate reader.
(qHTS replaces the single test concentration by a dilution series.)
On to `CCCNC(C)C(=O)Nc1ccccc1C` (stereo not given), for which the Potency entry is “inactive”. Regarding `O=C1NCC2(CCN(CCc3ccccc3)CC2)O1`, the Potency entry was “inactive”. As for `O=c1n(CC2CO2)c(=O)n(CC2CO2)c(=O)n1CC1CO1` (stereo not given), the entry is “inactive”. Regarding `CC(C)CCCCCCc1ccc(O)cc1`, the Potency is 39.6 µM (active) and 54.9 µM (active).

Take `O=C(O)c1cn(-c2ccc(F)cc2)c2cc(N3CCNCC3)c(F)cc2c1=O`: the Potency entry is “inactive”. As for `CC(C)(O)CCC(C)(C)O`, the entry is “inactive”. For `c1ccc2n[nH]nc2c1` the value was “inactive”; for `CCCCC/C=C/CC1CC(=O)OC1=O` (stereo not given), “inactive”. For `CC(=O)OCCOCCOCCOC(C)=O` the value was “inactive”; for `COc1ccc(CCN(C)CCCC(C#N)(c2ccc(OC)c(OC)c2)C(C)C)cc1OC` (stereo not given), “inactive”; for `Cc1scc2c1N(C(=O)CN1CCN(C)CC1)c1ccccc1NC2=O`, “inactive”. As for `CCCCCCCCCCCCCC[P+](CCCC)(CCCC)CCCC`, the Potency is 6.88 µM (active) and 13.8 µM (active).

As for `COC(=O)[C@H]1[C@H]2C[C@@H]3c4[nH]c5cc(OC)ccc5c4CCN3C[C@H]2C[C@@H](OC(=O)c2cc(OC)c(OC)c(OC)c2)[C@@H]1OC`, the Potency entry is “inactive”. As for `O=C1OC2(c3ccc(O)cc3Oc3cc(O)ccc32)c2ccccc21`, the entry is “inactive”. Consider `NC(=Nc1ccccc1)Nc1ccccc1`, for which the Potency entry is “inactive”.

For the compound `Nc1nc2ccccc2[nH]1`, the Potency result was “inactive”. For `CCCCOCCOC(=O)c1ccccc1C(=O)OCCOCCCC` the value was “inactive”. For `CCCCCCC(O)CCCCCCCCCCC(=O)O` (stereo not given), the Potency result was “inactive”. For `CC1COc2c(N3CCN(C)CC3)c(F)cc3c(=O)c(C(=O)O)cn1c23` (stereo not given), the Potency result is “inactive”.

Consider `OCC(CO)N[C@H]1C[C@](O)(CO)[C@@H](O)[C@H](O)[C@H]1O`, for which the Potency result was “inactive”. For `CCCOC(=O)c1cc(O)c(O)c(O)c1` the value was “inactive”. Consider `Cc1cc(OCCOCC[N+](C)(C)Cc2ccccc2)ccc1C(C)(C)CC(C)(C)C`, for which the Potency is 38.7 µM (active). Take `CC(N)=O`: the Potency result was “inactive”. With `CCn1c2ccccc2c2cc(N)ccc21`, the Potency result was “inactive”. For `CC(C)(C)c1ccc(O)c(C(C)(C)C)c1` the value was 48.8 µM (active) and 43.6 µM (active).

Consider `Cc1c(O)cccc1C(=O)N[C@@H](CSc1ccccc1)[C@H](O)CN1C[C@H]2CCCC[C@H]2C[C@H]1C(=O)NC(C)(C)C`, for which the Potency entry was “inactive”. Take `Nc1cc(S(=O)(=O)O)cc2cc(S(=O)(=O)O)cc(O)c12`: the Potency entry was “inactive”. `CCn1cc(C(=O)O)c(=O)c2cc(F)c(N3CCNC(C)C3)c(F)c21` (stereo not given): the Potency entry is “inactive”. As for `CC(C)CCOCc1ccccc1`, the entry is “inactive”. For `COc1ccc(CCN2CCC(Nc3nc4ccccc4n3Cc3ccc(F)cc3)CC2)cc1` the value was 17.8 µM (active) and inactive. As to `Cc1ccc(-c2cc(C(F)(F)F)nn2-c2ccc(S(N)(=O)=O)cc2)cc1`, the Potency result is “inactive”. As for `NC12CC3CC(CC(C3)C1)C2`, the entry is “inactive”; as for `Nc1cc(Cl)c(-c2cc(Cl)c(N)cc2Cl)cc1Cl`, 24.5 µM (active). For `Cc1occc(=O)c1OC(=O)C(C)C` the value was “inactive”. As to `CCCC(=O)c1ccccc1`, the Potency result is “inactive”.

On to `CCC(CO)(CO)COCC(CC)(CO)CO`, for which the Potency result was “inactive”. `O=C(OCc1ccccc1)c1ccc(O)cc1`: the Potency result was “inactive”. Turning to `CCc1cc(C(C)(C)C)c(O)c(C(C)(C)C)c1`, the Potency entry is “inactive”. Consider `CCOc1ccc2c(c1)C(C)=CC(C)(C)N2`, for which the Potency result is “inactive”. In the case of `CCN1CCCC1CNC(=O)c1cc(S(=O)(=O)CC)c(N)cc1OC` (stereo not given), the Potency result was “inactive”.

The record behind these values is PubChem BioAssay (Tox21).
